“And” between values parts separate entries of the source, which are not always exact repeats. Equal values may be shown once. The whole screen tested about 2,100 compounds, of which about 940 (45%) were called active. Roughly 48% stayed inconclusive and do not appear here. So high a share suggests a set chosen from earlier hits. The list shows a part of the results. Values without a mark were called inactive. Calls come from the whole dose curve; as a rule, active = well fitted inhibition curve with a large enough effect; inconclusive = small, poorly fitted or top-dose-only effect; inactive = no such curve, though single readings can be large or run the other way.
Experiment: Confirmatory qHTS for Inhibitors of ATXN expression; note: nearly all actives have a fitted effect of over 65% in size;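 for activity change, negative = inhibition: 0% = DMSO vehicle wells and -100% = medium-only wells without cells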
Details: ATXN2-luciferase reporter cells, luminescence, 24 h; series mostly up to 11.5 µM; activity change, negative = inhibition: at the top concentration
Procedure, shortened: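 A titration, incubated 24 h with reporter cells expressing ATXN2-luciferase. Luminescence (SteadyGlo) gives ATXN2 expression, multiplexed GF-AFC fluorescence gives viability; normalised to DMSO and medium-only wells.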
Potency is the fitted concentration of half-maximal effect.

Compound	Potency	activity change, negative = inhibition
Cc1cc(Br)c(OCc2ccc(C(=O)N/N=C3\CC4CC=CC34)cc2)c(Br)c1 (stereo not drawn)	28.2 µM (active)	
CC(C)C(=O)NC(c1cccc([N+](=O)[O-])c1)c1ccc2cccnc2c1O (stereo not drawn)	2.24 µM (active)	
Cc1cc(OCc2nc(N)nc(N)c2-c2ccc(Cl)c(Cl)c2)ccc1[N+](=O)[O-]	2.51 µM (active)	
CC(C)Nc1nc(-c2ccccn2)nc(-c2ccccc2)c1C#N		-21.5% [at 57.5 µM]
C/[N+]([O-])=C\c1cccc(OCCN2CCN(c3ncc(C(F)(F)F)cc3Cl)CC2)c1		-26.9%
O=C(CNC(=O)c1ccc2c(c1)OCO2)N/N=C/c1cc(Br)ccc1O	3.55 µM (active)	
Cc1ccc2cc(C3C(C#N)=C(N)Oc4c3ccc3cccnc43)c(=O)[nH]c2c1 (stereo not drawn)	6.31 µM (active)	
CCN(CC)S(=O)(=O)c1ccc(N/N=C/c2cc(OC)ccc2O)nc1	0.794 µM (active)	
COc1ccc(C2CC(c3ccccc3C(F)(F)F)=NN2c2ccc(S(N)(=O)=O)cc2)cc1 (stereo not drawn)	25.1 µM (active)	
COc1ccc(N2C3=C(CC4=C2CC(C)(C)CC4=O)C(=O)CC(C)(C)C3)cc1		0.241%
CC(C)(C)c1cc(C(=O)N/N=C/c2ccc([N+](=O)[O-])s2)n[nH]1	5.01 µM (active)	
O=C(CCCOc1ccc(Cl)cc1Cl)N/N=C/c1ccccc1O	2.82 µM (active)	
Cc1ccnc(N2C(=O)c3cccc4c([N+](=O)[O-])ccc(c34)C2=O)c1	28.2 µM (active)	
COc1cccc(CN(C)C(=O)CNC(=O)c2ccc(-c3ccccc3)cc2)c1OC	14.1 µM (active)	
CC(O)(c1ccccc1)c1nc(-c2ccncc2)cs1 (stereo not drawn)		7.8%
CN(C)c1ccc(C(=O)N/N=C/c2cc(Br)cc(Br)c2O)cc1	1.41 µM (active)	
COc1ccccc1N1CCN(C(=O)c2cc3c(C)nc4ccccc4c3o2)CC1	3.55 µM (active)	
CC(C)c1ccc2c(c1)C(N1CCNCC1)Cc1ccc(F)cc1S2 (stereo not drawn)	28.2 µM (active)	
CC(=O)c1sc(C(C)(C)C)cc1NC(=O)/C=C/C(=O)O	17.8 µM (active)	
NC(=Nc1nc(-c2ccccn2)cc2ccccc12)c1ccccn1	0.0562 µM (active)	
CCC(C)N1C(=O)S/C(=C/c2ccc(Sc3nc4ccccc4[nH]3)o2)C1=O (stereo not drawn)	11.2 µM (active)	

Compound	Potency	activity change, negative = inhibition
Cc1ccc(Nc2c(-c3ccccn3)nc3cccc(C)n23)cc1	3.16 µM (active)	
Cc1cc(Cl)ccc1-c1cc2nc(NCCCN(C)C)n(C)c(=O)c2s1		-5.65%
C=CCc1ccccc1OCC(=O)N/N=C/c1ccc(OC(C)=O)cc1OC(C)=O	15.8 µM (active)	
Cc1ccc(C(C)C)c(OCc2ccc(C(=O)N/N=C/c3cccc(O)c3O)cc2)c1	2.82 µM (active)	
Cc1cc(C)c2nc(NNC(=O)c3ccc(S(=O)(=O)N4CCc5ccccc5C4)cc3)sc2c1	3.16 µM (active)	
CNc1nc2c(N)ncnc2n1[C@H]1O[C@@H](CO)[C@H](O)[C@@H]1O	2.82 µM (active)	
CC(=O)NC(c1ccc2ccccc2c1)c1ccc2cccnc2c1O (stereo not drawn)	0.141 µM (active)	
CN(Cc1cnc2nc(N)nc(N)c2n1)c1ccc(C(=O)NC(CCC(=O)O)C(=O)O)c2ccccc12 (stereo not drawn)	0.1 µM (active)	
CSc1ncnc2c1ncn2CC(=O)C1CCC2C3CCC4=CC(=O)CCC4(C)C3CCC12C (stereo not drawn)	11.2 µM (active)	
Cc1ccn2c(Nc3ccccc3C)c(-c3ccccn3)nc2c1	3.55 µM (active)	
CC(SC(C)C(=O)NN=Cc1cccc(Cl)c1)C(=O)NN=Cc1cccc(Cl)c1 (stereo not drawn)		-31.9%
COc1ccccc1NS(=O)(=O)c1cccc(C(=O)N/N=C/c2ccc([N+](=O)[O-])o2)c1	11.2 µM (active)	
CC(=O)NC(c1cccc([N+](=O)[O-])c1)c1ccc2cccnc2c1O (stereo not drawn)	0.562 µM (active)	
N#Cc1c(Oc2ccc3ccccc3c2)sc(C(=O)c2ccccc2)c1N	14.1 µM (active)	
Cc1c(C(=O)NCc2ccc(Cl)c(Cl)c2)sc(=O)n1Cc1ccc(S(C)(=O)=O)cc1		-22.8%
CN1C(=O)/C(=C\c2ccccc2F)Sc2ccc(C(=O)NC3CCN(Cc4ccccc4)CC3)cc21	3.16 µM (active)	
COc1cc(OC)cc(-c2cc3nc(C)c(CCC(=O)NCc4ccccc4)c(C)n3n2)c1	4.47 µM (active)	
CCCCn1c(/C=N/Nc2nc3ccccc3[nH]2)nc2ccccc21		-15.3%
NS(=O)(=O)c1ccc(Sc2nc3ccccc3s2)c([N+](=O)[O-])c1	2.24 µM (active)	
O=C(CNC(=O)c1ccccc1F)N/N=C/c1cc(Br)ccc1OC(=O)/C=C/c1ccco1	11.2 µM (active)	
Cn1c(CCN2CCN(c3ccccn3)CC2)nc2cc(NC(=O)COc3ccc(Cl)cc3)ccc21	11.2 µM (active)	

Compound	Potency	activity change, negative = inhibition
CCOc1cc(C=C(C(=O)OC)C(=O)OC)ccc1OCc1ccc([N+](=O)[O-])cc1	25.1 µM (active)	
COc1ccc(O)c(/C=N/NC(=O)c2ccc(OCc3cccc(Br)c3)cc2)c1	0.891 µM (active)	
CCCC(=O)NC(c1ccc(Cl)cc1)c1ccc2cccnc2c1O (stereo not drawn)	1.58 µM (active)	
Cc1ccc(Nc2c(-c3ccccn3)nc3cc(C)ccn23)cc1	3.55 µM (active)	
Cc1ccc2nc(NNC(=O)c3ccc(S(=O)(=O)N4CCc5ccccc5C4)cc3)sc2c1	2.51 µM (active)	
COc1cc2c3nnc(-c4ccc(F)cc4)c-3cn(Cc3ccc(F)cc3)c2cc1OC	2.82 µM (active)	
CC(C)CC(N)c1csc(Nc2ccc(C(=O)N(C)Cc3ccccc3)cn2)n1 (stereo not drawn)	12.6 µM (active)	
CO[C@@]12[C@@H]3N[C@@H]3CN1C1=C(C(=O)C(N)=C(C)C1=O)[C@@H]2COC(N)=O		6.61%
C[n+]1c2cc(N)ccc2cc2ccc(N)cc21	4.47 µM (active) and 3.55 µM (active)	
COc1cc2[nH]c(=O)n(CCCCCC(=O)N3CC=C(c4ccccc4)CC3)c(=O)c2cc1OC	3.16 µM (active)	
COc1ccc(N2CCN(C(=O)c3cc4c(C)nc5ccccc5c4o3)CC2)cc1	25.1 µM (active)	
Cn1c(CO)cnc1S(=O)(=O)Cc1ccc([N+](=O)[O-])cc1		-3.34% [at 57.5 µM]
CCn1c2ccccc2c2cc(NC(=O)COC(=O)Cc3cn4ccsc4n3)ccc21	1.26 µM (active)	
C=CCc1cccc(/C=N/NC(=O)CNc2ccccc2)c1O	2.82 µM (active)	
Nc1ccc2c(c1)OC1(CCCC1)O2	0.316 µM (active)	
O=c1c2ccc(Cl)cc2nc(-c2cccc(C(F)(F)F)c2)n1O	2.51 µM (active)	
CCN(CC)C(=O)C1=C(C)N(CCC2=CCCCC2)C(=O)C(CC(=O)NC(c2ccccc2)c2ccccc2)C1 (stereo not drawn)		-19.3%
COc1ccc2[nH]c3c(N4CCC(O)(c5cccc(C(F)(F)F)c5)CC4)ncnc3c2c1	2.82 µM (active)	
CCOc1ccc(NCc2cccn2-c2nnc(N3CCC(C(=O)NCCCN4CC(C)CC(C)C4)CC3)s2)cc1 (stereo not drawn)	3.16 µM (active)	
COc1nn(-c2ccccc2)c(=O)c(Cl)c1Cl	1.41 µM (active)	
Oc1c(C(Nc2cccc(C(F)(F)F)c2)c2cccnc2)ccc2cccnc12 (stereo not drawn)	28.2 µM (active)	

— PubChem BioAssay AID1745848 (National Center for Advancing Translational Sciences (NCATS), 2022)
